MITF inh – MITF inhibitors, primary screen, biochemical, AlphaScreen, human | AID 1259374, 2018 | 0.91% of 650,000 active | inhibition, % at 2.6 µM | AlphaScreen MITF homodimerization, bead proximity signal | Microphthalmia-associated transcription factor (Homo sapiens), O75030; in the data active = inhibition above about 50%;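 note: 0% = vehicle wells with protein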
TEAD-YAP block – TEAD-YAP interaction inhibition, primary screen, TEAD-YAP interaction inhibitor project, luminescence, HEK-TIYL cells. TEAD-Gal4/YAP UAS-luciferase luminescence. inhibition, % at 9.12 µM. 1.4% of 640,000 active. AID 1259422, 2018; in the data active = inhibition above about 32%;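 note: 0% = median of test compound wells and 100% = reference inhibitor wells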
GPR151 activ – activators of human GPR151, primary screen, cell-based, PathHunter beta-arrestin, luminescence. PathHunter beta-arrestin GPR151 cells. activation, % at 11.2 µM. 1% of 650,000 active; in the data active = activation above about 4.9%;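 note: 0% = median of compound wells and 100% = cells with positive control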
Target sequence (Q8TDV0 whole entry, looked up): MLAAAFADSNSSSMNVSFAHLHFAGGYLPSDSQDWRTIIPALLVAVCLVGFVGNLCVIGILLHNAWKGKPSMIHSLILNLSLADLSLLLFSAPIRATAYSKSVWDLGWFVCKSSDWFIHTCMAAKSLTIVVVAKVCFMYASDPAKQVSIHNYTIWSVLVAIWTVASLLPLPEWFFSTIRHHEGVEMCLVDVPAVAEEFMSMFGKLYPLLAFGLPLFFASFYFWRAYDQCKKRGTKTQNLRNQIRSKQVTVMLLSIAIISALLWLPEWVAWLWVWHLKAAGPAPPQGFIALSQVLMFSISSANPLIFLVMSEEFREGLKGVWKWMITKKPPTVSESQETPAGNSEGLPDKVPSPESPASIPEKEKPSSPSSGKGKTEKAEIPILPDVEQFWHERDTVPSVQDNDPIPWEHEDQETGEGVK
FBW7 activator – FBW7 E3 ligase activators, primary screen, biochemical, AlphaScreen, human | 0.13% of 650,000 active | AlphaScreen FBW7–phospho-cyclin E peptide binding, activator screen | normalized activity (activation), % at 26.1 µM | F-box/WD repeat-containing protein 7 (Homo sapiens), Q969H0; in the data active = normalized activity above about 1.9%;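 note: purified mutant Fbw7 with reduced substrate affinity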
MITF inh conf – MITF inhibitors, retest of hits, confirmation, biochemical, AlphaScreen, triplicate; shares compounds with MITF inh; AlphaScreen MITF homodimerization, biotin/His-MITF beads; inhibition, % at 2.6 µM; 16% of 4,700 active; AID 1259372, 2018;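 active = inhibition above a cutoff derived from the DMSO control wells, cut at about 28% in these data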;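 note: 0% = MITF dimer wells with DMSO only; inhibitors lower the bead chemiluminescence by keeping MITF from dimerizing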
AlphaScreen DR – AlphaScreen optical interference compounds, dose response, counter-screen, biochemical, HTS; shares compounds with MITF inh; AlphaScreen optical interference counterscreen, cell-free; IC50, µM; 6% of 480 active; call rule not given here
AlphaScreen intf2 – AlphaScreen optical interference compounds, counter-screen for MITF inhibitor project, biochemical, triplicate; shares compounds with MITF inh; LysRS AlphaScreen counterscreen, signal interference; inhibition, % at 2.6 µM; 7.6% of 4,700 active;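 active = inhibition above a cutoff derived from the DMSO control wells, cut at about 30% in these data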
* marks the source's active call; other numbers are inactive results. An excerpt weighted towards active compounds, which were near 3.5% of everything screened.

COc1cc2cc(C#N)c(SCC(=O)NCc3cccs3)nc2cc1OC was read as MITF inh -8, TEAD-YAP block -2, GPR151 activ -1 and FBW7 activator 0.
For COc1cc(N)ccc1NC(=O)CSc1ncnc2sc3c(c12)CCCC3 the results were MITF inh 79*, TEAD-YAP block 6, GPR151 activ 1, FBW7 activator 0, MITF inh conf 8 and AlphaScreen intf2 22.
`CNCC(=O)Nc1c2c(nc3c1CCC3)CCCC2` gave MITF inh 61*, TEAD-YAP block 0, GPR151 activ 0, FBW7 activator 0, MITF inh conf -2 and AlphaScreen intf2 -1.
For Fc1ccc(CN2CCC(N3CCOCC3)CC2)cc1 the results were MITF inh 61*, TEAD-YAP block 2, GPR151 activ -1, FBW7 activator 0, MITF inh conf -9 and AlphaScreen intf2 1.
Screening CCOc1cc(C=O)ccc1OCCCCN1CCN(CC)CC1 returned MITF inh 71*, TEAD-YAP block 10, GPR151 activ 2, FBW7 activator 0, MITF inh conf 9 and AlphaScreen intf2 10.
COc1ccc2c(c1)CC(c1nc3ncc(-c4ccnc(N)n4)cc3[nH]1)CO2 (stereo unspecified) was read as MITF inh 18, TEAD-YAP block 22, GPR151 activ -1 and FBW7 activator 0.
Screening COc1ccc2ccccc2c1/C=C1/SC(=S)NC1=O returned MITF inh 1, TEAD-YAP block 2, GPR151 activ -1 and FBW7 activator 0.
O=C(Nc1ccc(NC(=O)c2cccs2)cc1)c1ccco1 was read as MITF inh 76*, TEAD-YAP block -47, GPR151 activ -3, FBW7 activator 0, MITF inh conf -3 and AlphaScreen intf2 -4.
Screening CN1C(=O)[C@H]2CN(C(=O)NC3CCCCC3)CCN2C(=O)[C@@H]1CO returned MITF inh 76*, TEAD-YAP block 0, GPR151 activ 0, FBW7 activator 0, MITF inh conf 71*, AlphaScreen DR >6.5 and AlphaScreen intf2 -11.
For Cc1ccc(CN2CCN(S(=O)(=O)c3ccccc3[N+](=O)[O-])CC2)cc1 the results were MITF inh 58*, TEAD-YAP block 8, GPR151 activ 2, FBW7 activator 0, MITF inh conf 12 and AlphaScreen intf2 21.
`c1cc(-n2cnc3c(Nc4ccc5c(c4)OCO5)nc(N4CCN(Cc5ccc6c(c5)OCO6)CC4)nc32)cs1` gave MITF inh 3, TEAD-YAP block -12, GPR151 activ 0 and FBW7 activator 0.
`CCOC(=O)N1CCN(C(=O)c2ccc(CSc3nc4ccncc4[nH]3)cc2)CC1` gave MITF inh 8, TEAD-YAP block 12, GPR151 activ 1 and FBW7 activator 0.
CCCNc1nc(-c2cccs2)nc2c1ncn2-c1ccsc1 was read as MITF inh 4, TEAD-YAP block 14, GPR151 activ -1 and FBW7 activator 0.
For CCOC(=O)C1=C(O)/C(=C/c2ccc(N(CC)CC)cc2)SC1=Nc1ccc(OCC)cc1 the results were MITF inh -2, TEAD-YAP block -1, GPR151 activ 3 and FBW7 activator 0.
For CC12CCC(C(=O)N(NC(=O)CCc3ccccc3)C1=O)C2(C)C (stereo unspecified) the results were MITF inh 65*, TEAD-YAP block 12, GPR151 activ 3, FBW7 activator 0, MITF inh conf -4 and AlphaScreen intf2 11.
Brc1cccc(OCCn2cnc3ccccc32)c1 was read as MITF inh 68*, TEAD-YAP block -3, GPR151 activ 0, FBW7 activator 0, MITF inh conf 4 and AlphaScreen intf2 16.
Screening COc1ccc(C(=O)Nc2ccccc2)cc1S(=O)(=O)Nc1cc(C)on1 returned MITF inh 69*, TEAD-YAP block -2, GPR151 activ 1, FBW7 activator 0, MITF inh conf 3 and AlphaScreen intf2 14.
